The results in this text go back to PubChem BioAssay.

As a reminder, the inhibition is the change of the read-out against control, counted positive when it falls.

Unmarked numbers belong to inactive results. Calls of active or inactive are those of the source.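 Rule for the calls, unless noted: active = compounds that lower survival of HCT116 colon cancer cells in the luminescence readout, no numeric limit stated; inactive = the rest.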

Assay [1] in a line: stimulators of insulin release from INS-1E, primary screen, cell-based, 5 mM glucose, NPC library (AID 1117329;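 active = compound raises insulin release from rat beta cells at 5 mM glucose, no numeric limit stated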). The conditions noted are these: rat INS-1E insulin secretion, at 10 µM, stronger effect = higher value.
The nature of assay [2]: growth inhibition of GSK3B-pretreated HCT116 cells – cell-based, CellTiter-Glo, 0.2 to 20 µM (AID 1117336;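 active = compounds lowering colon cancer cell viability after pretreatment blocking the GSK3B kinase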). The conditions noted are these: HCT116 viability after GSK3B inhibitor, at 20 µM, stronger effect = higher value. (In general: ATP-based viability assays read luminescence as a measure of living cells.)
Assay [3] is described as follows: inhibition of endothelial tube formation, primary screen, imaging, VEGF stimulated, CD31 staining, tube area, NPC library (AID 1117340;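 active = compound that reduces growth-factor-driven endothelial tube area in a mixed cell culture, no cutoff stated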). The conditions noted are these: VEGF-stimulated ADSC/ECFC co-culture, at 10 µM, stronger effect = higher value.
The nature of assay [4]: glucagon-like peptide 1 release enhancers, primary assay, NCI-H716 cell line, NPC library (AID 1117341;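 active = compound raises GLP1 secretion from the human gut endocrine cells, with no numeric limit stated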). The note with it: NCI-H716 cells, at 10 µM, stronger effect = higher value.
Assay [5] can be described thus: HCT116 colon cancer cell growth inhibition, primary screen, CellTiter-Glo luminescence, NPC library (AID 1117342). The conditions noted are these: at 20 µM (top of the series).
Assay [6] is described as follows: CellTiter-Glo luminescent readout of SW480 viability loss, NPC library primary (AID 1117343;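 active = compounds that lower viability of the colon cancer cells in the luminescence readout, with no numeric limit stated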). The note with it: CellTiter-Glo luminescence; at 20 µM (top of the series).
Assay [7] is described as follows: decreased DLD-1 cellular survival, CellTiter-Glo luminescent readout, NPC compound collection, primary HTS (AID 1117346;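 active = compounds that lower survival of DLD-1 colon cancer cells in the luminescence readout, no cutoff given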). The note with it: DLD-1 viability, CellTiter-Glo luminescence; at 20 µM (top of the series).
The target in assay [8] is 6-phosphogluconate dehydrogenase, decarboxylating (Homo sapiens) (UniProt P52209). Description: 6PGD enzyme inhibitors, primary screen, biochemical, human, recombinant enzyme, NADPH absorbance (AID 1159550;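 active = at least 20% inhibition of 6-phosphogluconate dehydrogenase activity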). The conditions noted are these: recombinant 6PGD, NADPH absorbance 341 nm; at 10 µM; stronger effect = higher value.
6-phosphogluconate dehydrogenase, decarboxylating (Homo sapiens), sequence (P52209 whole entry, looked up): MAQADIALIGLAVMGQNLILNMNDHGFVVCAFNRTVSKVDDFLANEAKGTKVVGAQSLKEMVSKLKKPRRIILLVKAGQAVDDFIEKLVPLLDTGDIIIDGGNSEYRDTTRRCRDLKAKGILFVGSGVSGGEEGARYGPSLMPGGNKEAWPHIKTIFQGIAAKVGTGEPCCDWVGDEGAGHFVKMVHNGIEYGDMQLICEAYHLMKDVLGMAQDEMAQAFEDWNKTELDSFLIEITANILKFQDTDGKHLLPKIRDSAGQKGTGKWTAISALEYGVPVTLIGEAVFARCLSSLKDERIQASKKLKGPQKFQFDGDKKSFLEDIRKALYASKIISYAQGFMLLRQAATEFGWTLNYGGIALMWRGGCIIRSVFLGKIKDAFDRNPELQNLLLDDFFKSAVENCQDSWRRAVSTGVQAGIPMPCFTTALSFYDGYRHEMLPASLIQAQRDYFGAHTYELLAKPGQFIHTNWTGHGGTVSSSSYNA

Turning to `CN(C)C(=O)Nc1ccc(Cl)c(Cl)c1`, the insulin secretion stimulation in assay [1] is -2.3%. In addition, the viability decrease in assay [2] is -3.75%. For the same molecule, the tube area decrease in assay [3] is -17.1%. In assay [4], the GLP1 secretion stimulation was -0.7%. Also, the inhibition of viability in assay [5] is -2.8%. For the same molecule, the viability decrease (inhibition) in assay [6] was 11.2%; in assay [7], 13.6%. The inhibition in assay [8] was -8.44%.

With `CN1[C@@H]2CC[C@H]1CC(OC(=O)C(O)c1ccccc1)C2` (stereo not given in full), the insulin secretion stimulation in assay [1] was 3.1%. Also, the viability decrease in assay [2] was 15%. Further, the tube area decrease in assay [3] was -13.1%. In addition, the GLP1 secretion stimulation in assay [4] was 1%. For the same molecule, the inhibition of viability in assay [5] was 28%. Besides, the viability decrease (inhibition) was 22.2% in assay [6] and -0.2% in assay [7]. In assay [8], the inhibition is -3.32%.

For `C[C@]12CC[C@@H]3c4ccc(O)cc4CC[C@H]3[C@@H]1CCC2=O`, the insulin secretion stimulation in assay [1] was -1.5%. For the same molecule, the viability decrease in assay [2] is -6%. For the same molecule, in assay [3], the tube area decrease is 21.8%. In assay [4], the GLP1 secretion stimulation was -1.2%. Also, in assay [5], the inhibition of viability is -35.2%. Moreover, the values for the viability decrease (inhibition) in assay [6] and in assay [7] were 32.8% and -3.45%, respectively. For the same molecule, the inhibition in assay [8] is -17.4%.

Consider `C[C@]12C[C@H](O)[C@H]3[C@@H](CCC4=CC(=O)CC[C@@]43C)[C@@H]1CC[C@@H]2C(=O)CO`, for which the insulin secretion stimulation in assay [1] was 1.6%. In assay [2], the viability decrease is -24.9%. Moreover, the tube area decrease in assay [3] was 9.5%. Also, the GLP1 secretion stimulation in assay [4] was 0.3%. Also, the inhibition of viability in assay [5] was -2.93%. In addition, the viability decrease (inhibition) in assay [6] was 37.4%; in assay [7], 8.6%.

Consider `CC(=O)[C@@]1(O)CC[C@H]2[C@@H]3C[C@H](C)C4=CC(=O)C=C[C@]4(C)[C@@]3(F)[C@@H](O)C[C@@]21C`, for which the insulin secretion stimulation in assay [1] is -1.1%. The viability decrease in assay [2] was -45.9%. Also, the tube area decrease in assay [3] was -16%. In assay [4], the GLP1 secretion stimulation was -0.3%. The inhibition of viability in assay [5] was -1.33%. Besides, the values for the viability decrease (inhibition) in assay [6] and in assay [7] were -18.3% and -7.2%, respectively. Also, the inhibition in assay [8] is 15.2%.

With `CC1CC(OC(=O)C(O)c2ccccc2)CC(C)(C)N1C` (stereo not given), the insulin secretion stimulation in assay [1] was 2.7%. In addition, in assay [2], the viability decrease is 3.6%. For the same molecule, the tube area decrease in assay [3] is 10.4%. The GLP1 secretion stimulation in assay [4] is 2.1%. The inhibition of viability in assay [5] is 9.83%. In addition, the viability decrease (inhibition) in assay [6] was 17.1%; in assay [7], 0.1%. For the same molecule, the inhibition in assay [8] is -25.4%.

On to `O=c1cc(CO)occ1O`, for which, in assay [1], the insulin secretion stimulation is -1.3%. Further, in assay [2], the viability decrease was -8.3%. Also, the tube area decrease in assay [3] is -7.1%. The GLP1 secretion stimulation in assay [4] was 1.9%. For the same molecule, the inhibition of viability in assay [5] is -7%. The figures for the viability decrease (inhibition) in assay [6] and in assay [7] were 38.7% and 10.8%, respectively. Further, the inhibition in assay [8] is 6.93%.

As to `Nc1ncnc2c1ncn2[C@@H]1O[C@H](COP(=O)(O)O)[C@@H](O)[C@H]1O`, the insulin secretion stimulation in assay [1] was 0.05%. The viability decrease in assay [2] was -14.7%. In assay [3], the tube area decrease is -5.6%. Moreover, in assay [4], the GLP1 secretion stimulation is 4%. For the same molecule, the inhibition of viability in assay [5] was -14.3%. Also, the viability decrease (inhibition) was 73.2% (active) in assay [6] and -4.1% in assay [7]. Further, in assay [8], the inhibition was -8.33%.

With `CC[C@]12CCCN3CCc4c(n(c5ccccc45)[C@@](O)(C(=O)OC)C1)[C@@H]32`, in assay [1], the insulin secretion stimulation was -1.7%. For the same molecule, the viability decrease in assay [2] is -2.5%. The tube area decrease in assay [3] was 25.6%. For the same molecule, the GLP1 secretion stimulation in assay [4] was -2.6%. Also, in assay [5], the inhibition of viability was -43.9%. Moreover, the viability decrease (inhibition) in assay [6] was 0.1%; in assay [7], -31.5%. Also, the inhibition in assay [8] is -2.98%.

In the case of `OCC(O)CN1CCN(c2ccccc2)CC1` (stereo not given), the insulin secretion stimulation in assay [1] is 0.6%. For the same molecule, the viability decrease in assay [2] was -6.6%. Further, in assay [3], the tube area decrease was -0.2%. In addition, the GLP1 secretion stimulation in assay [4] is -1.1%. Also, the inhibition of viability in assay [5] is 4.03%. In addition, the values for the viability decrease (inhibition) in assay [6] and in assay [7] were 29% and -12.9%, respectively. In assay [8], the inhibition was 8.41%.

`CC(=O)O[C@]1(C(C)=O)CC[C@H]2[C@@H]3C=C(Cl)C4=CC(=O)CC[C@]4(C)[C@H]3CC[C@@]21C`: the insulin secretion stimulation in assay [1] was 0%. Besides, the viability decrease in assay [2] is 56.2% (active). The tube area decrease in assay [3] is 22.4%. For the same molecule, the GLP1 secretion stimulation in assay [4] was 1.3%. In assay [5], the inhibition of viability was 52.6% (active). The viability decrease (inhibition) in assay [6] was 57.1% (active); in assay [7] it was 7.1%. Also, in assay [8], the inhibition is -12%.

Regarding `C[C@@H]1C[C@H]2[C@@H]3C[C@H](F)C4=CC(=O)C=C[C@]4(C)[C@@]3(F)[C@@H](O)C[C@]2(C)[C@@]1(O)C(=O)CO`, the insulin secretion stimulation in assay [1] was 2.8%. Also, the viability decrease in assay [2] is -29.3%. For the same molecule, the tube area decrease in assay [3] is -2.9%. Also, the GLP1 secretion stimulation in assay [4] is -2.9%. Also, the inhibition of viability in assay [5] was 4.83%. Moreover, the results for the viability decrease (inhibition) in assay [6] and in assay [7] were -11.5% and -9.6%, respectively. Further, the inhibition in assay [8] was 8.65%.

Consider `Nc1c2c(nc3ccccc13)CCCC2O` (stereo not given), for which, in assay [1], the insulin secretion stimulation was 11.8%. Also, the viability decrease in assay [2] was 5.9%. The tube area decrease in assay [3] was 16.1%. Also, in assay [4], the GLP1 secretion stimulation was 8.3%. In assay [5], the inhibition of viability was 3.6%. For the same molecule, the results for the viability decrease (inhibition) in assay [6] and in assay [7] were 26.9% and -22.2%, respectively. For the same molecule, in assay [8], the inhibition is 7.08%.

For `CC[C@]12CCCN3CCc4c(n(c5ccccc45)C(=O)C1)[C@@H]32`, the insulin secretion stimulation in assay [1] was 0.1%. Also, the viability decrease in assay [2] is -29%. For the same molecule, in assay [3], the tube area decrease is 100% (active). Also, in assay [4], the GLP1 secretion stimulation was 7.7%. The inhibition of viability in assay [5] was 35.7%. The results for the viability decrease (inhibition) in assay [6] and in assay [7] were 60% (active) and 66.2% (active), respectively. In assay [8], the inhibition was -5.24%.

Regarding `O=C(CCCCC(=O)Nc1c(I)cc(I)c(C(=O)O)c1I)Nc1c(I)cc(I)c(C(=O)O)c1I`, the insulin secretion stimulation in assay [1] was -1.2%. Also, the viability decrease in assay [2] is -15.2%. Also, the tube area decrease in assay [3] was 5.5%. In assay [4], the GLP1 secretion stimulation was -3.5%. In assay [5], the inhibition of viability was -1.4%. Also, the viability decrease (inhibition) in assay [6] was 7.4%; in assay [7], -2.6%. Moreover, the inhibition in assay [8] is 15.2%.

As to `CC(=O)OCC(=O)[C@@]1(O)[C@H](OC(C)=O)C[C@H]2[C@@H]3CCC4=CC(=O)C=C[C@]4(C)[C@@]3(F)[C@@H](O)C[C@@]21C`, the insulin secretion stimulation in assay [1] was 2.1%. In addition, the viability decrease in assay [2] is -9%. Moreover, in assay [3], the tube area decrease is -8.6%. The GLP1 secretion stimulation in assay [4] is 2.4%. The inhibition of viability in assay [5] is -8.2%. For the same molecule, the viability decrease (inhibition) in assay [6] was 18.4%; in assay [7] it was -14.1%. Moreover, the inhibition in assay [8] is 14.6%.

With `CO[C@@]1(NC(=O)CSCC#N)C(=O)N2C(C(=O)O)=C(CSc3nnnn3C)CS[C@@H]21`, the insulin secretion stimulation in assay [1] was -1.4%. In addition, in assay [2], the viability decrease was -2.9%. The tube area decrease in assay [3] is -0.3%. Also, the GLP1 secretion stimulation in assay [4] was -2.4%. Also, the inhibition of viability in assay [5] was -6.4%. Further, the viability decrease (inhibition) in assay [6] is -7.4%; in assay [7], -14.4%. Further, the inhibition in assay [8] is -6.33%.
